High-throughput results from PubChem.
PTHR1 agonist: activates the human parathyroid hormone receptor PTHR1. HEK293 GP2 PTHR1 cells, GloSensor cAMP luminescence, 1 h. Potency, µM (titrated, usually from 115 µM), for the others: top-dose activation, hits mostly activators. actives 0.075% (n = 410,000). AID 743266; note: nearly all actives have a fitted effect of over 55% in size
Target sequence (Q03431 whole entry, looked up): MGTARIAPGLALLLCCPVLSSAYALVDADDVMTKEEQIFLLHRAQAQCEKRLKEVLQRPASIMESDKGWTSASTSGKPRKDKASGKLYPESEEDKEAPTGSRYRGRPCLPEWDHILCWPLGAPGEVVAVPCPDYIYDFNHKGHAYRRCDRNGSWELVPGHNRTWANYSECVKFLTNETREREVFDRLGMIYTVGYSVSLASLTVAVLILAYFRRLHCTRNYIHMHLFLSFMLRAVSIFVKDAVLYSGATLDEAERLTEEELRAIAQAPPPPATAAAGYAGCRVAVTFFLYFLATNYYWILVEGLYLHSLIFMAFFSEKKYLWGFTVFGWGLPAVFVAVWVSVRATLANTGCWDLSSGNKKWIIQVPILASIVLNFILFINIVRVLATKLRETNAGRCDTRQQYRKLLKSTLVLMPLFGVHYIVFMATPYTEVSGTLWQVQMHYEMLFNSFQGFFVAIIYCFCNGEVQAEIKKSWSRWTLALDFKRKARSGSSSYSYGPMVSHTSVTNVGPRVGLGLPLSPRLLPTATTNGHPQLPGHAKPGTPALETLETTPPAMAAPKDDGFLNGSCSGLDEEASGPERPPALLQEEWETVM
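HEK-293-derived GP2 cells expressing PTHR1 and a GloSensor cAMP reporter, 3,000/well, plated overnight, given luciferin plus IBMX (each 0.5 mM as added) for 1 h at 37 °C, then compound for 1 h at 37 °C. Luminescence was read after 15 min at room temperature.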
GLP1R inv ag: inverse agonists of human GLP-1 receptor; P43220; HEK293 GLP-1R CRE-luciferase, luminescence, 24 h; GLP-1R form is constitutively active; Potency, µM (doses to about 38.3 µM), for the others: at the highest dose activity change, negative = inhibition, usual class: inhibitors; actives 1.6% (n = 410,000); AID 624417; note: % is set by controls: 0 for no effect and ±100 for the full control effect; nearly all actives have a fitted effect of over 55% in size
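HEK293 cells stably co-expressing a cAMP-responsive luciferase reporter and constitutively active GLP-1R were seeded, incubated 12 h, then exposed to compounds for 24 h at 37 C. Luminescence was read 12 min after detection reagent; inverse agonists lower signal.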
HEK293 tox: cytotoxic in the GLP-1 receptor inverse agonist counter-screen; HEK293 cAMP-luciferase reporter cells, luminescence, 24 h; Potency, µM (highest dose often 38.3 µM), inactives show top-dose activity change, negative = inhibition, hits mostly inhibitors; actives 0.13% (n = 410,000);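 note: loss of luciferase light is scored as toxicity; % is set by controls: 0 for no effect and ±100 for the full control effect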
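Seeding density was 200 cells/uL; after overnight-length (12 h) culture, 23 nL compounds went on for 24 h at 37 °C. Readout used a luciferase detection reagent, luminescence taken after 12 min at room temperature.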
GLP1R ag: agonists of human GLP-1 receptor | actives 0.007% (n = 380,000) | Potency, µM (doses to about 45.6 µM), for the others: top-dose activation, usual class: activators | P43220 | HEK293 GLP-1R CRE-luciferase, luminescence, 4-6 h; cells express a hypersensitive GLP-1R form; note: % of control where 0% means no effect
An asterisk follows results filed as active; i = inactive; ? = inconclusive; / = no result given; [ ] = another dose, or the depositor's remark. The list is not random: actives were taken first. Their share in the collection is about 1.7%. Calls come from the whole dose curve; as a rule, active = well fitted curve in the direction sought with a large enough effect; inconclusive = small, poorly fitted or top-dose-only effect, or another doubt; inactive = no such curve, though single readings can be large; an effect the other way counts as inactive or inconclusive. Potency is the fitted concentration of half-maximal effect.

SMILES | PTHR1 agonist | GLP1R inv ag | HEK293 tox | GLP1R ag
CSc1ccc(CCNC(=O)c2ccc(-n3c(C)cc4c3CCCC4)cc2)cc1 | i | -10% | -20% | /
O=C(NC1CC1)c1ccc2c(c1)N(Cc1ccccc1)CCS2 | -11% | 8.9µM* | -2% | -1%
Cc1ccc(OCCNC(=O)c2cccc(S(=O)(=O)NCc3ccccc3)c2)cc1 | -38% | 5µM* | ? | 4%
CCc1nc2c(OCc3ccc(C(F)(F)F)cc3)cccn2c1N(C)C(=O)C1CC1 | -24% | 14µM* | -7% | -7%
O=C(OCc1cn([C@H]2CN(C(=O)C3CCCCC3)[C@@H](c3ccc(Cl)cc3)C[C@@H]2O)nn1)c1ccccc1 | -34% | 11µM* | -17% | 1%
CCOc1ccc(C(C(=O)NCC2CCCO2)N(CCc2cccc(C)c2)C(=O)c2snc(C(N)=O)c2N)cc1 (centres undefined) | -36% | 7.9µM* | ? | 0%
O=C(Nc1ccc(S(=O)(=O)N2CCOCC2)cc1)c1cc(-c2cc(Cl)ccc2O)n[nH]1 | -33% | 3.5µM* | ? | -5%
CCN(CC)CCOC(=O)c1ccc(N)cc1Cl | / | / | / | -4%
Cc1ccc(N2CC(NC(=O)Cc3cccs3)CC2=O)cc1C (centres undefined) | 0% | 14% | 3% | /
O=C(Nc1cccc(C(F)(F)F)c1)c1cccnc1NCCc1ccccc1 | -18% | 3.5µM* | ? | -2%
Cc1ccc(Nc2c(-c3ccccc3O)nc3ncccn23)cc1 | -5% | 10µM* | -15% | -2%
CCN(CC)C(=O)c1ccc(/C=C/c2c[nH]c3ccccc23)[n+](C)c1 | i | -1% | -20% | -5%
COc1ccc2c(c1)CCc1c(C(=O)Nc3c(C)nn(Cc4c(Cl)cccc4Cl)c3C)noc1-2 | -42% | -27% | 0% | /
O=C(O)c1ccc(C[n+]2c(-c3ccccc3)csc2Nc2ccccc2)cc1 | -22% | 24% | -10% | -2%
CCOc1ccc(CCNC(c2nnc(-c3ccccc3)o2)c2ccccc2Cl)cc1OCC (centres undefined) | -47% | 10µM* | -1% | /
COCCN(C(=O)c1ccccc1F)c1nc(-c2ccc(OC)cc2)cs1 | -18% | 10µM* | 15% | 19%
OC(CNCCc1ccc(Cl)cc1)COc1ccc2ccccc2c1 (centres undefined) | i | ? | ? | 7%
COc1cc(C(=O)NCC(c2cccs2)N2CCOCC2)cc(Br)c1OCc1ccccc1 (centres undefined) | i | 6.3µM* | -20% | 7%
N/C(Cc1ccccc1)=N\OC(=O)c1cccc2ccccc12 | 7% | 13µM* | 10µM* | ?
COc1cccc(C2c3[nH]c4ccccc4c3CCN2Cc2cccn2-c2ncccn2)c1 (centres undefined) | -33% | ? | 3% | -4%
OCC(O)COc1ccc(Cl)cc1 (centres undefined) | / | / | / | -2%
Cc1ccccc1OCc1nnc(SCc2cc(=O)c3cccc(F)c3[nH]2)n1C | -11% | 0% | 4% | /
O=C(c1ccccc1)N1CCc2cc(CNS(=O)(=O)c3ccccc3Cl)ccc21 | -41% | 13% | -18% | /
S=C(Nc1ccc(Oc2ccccc2)cc1)NC1CCCCCC1 | -30% | 10µM* | ? | -4%
COc1ccc(NC(=O)c2c(NCc3ccc(C)o3)sc3c2CCC(C)C3)cc1 (centres undefined) | i | ? | -11% | /
SMILES | PTHR1 agonist | GLP1R inv ag | HEK293 tox | GLP1R ag
CCCNS(=O)(=O)c1ccc(Oc2ncc(C(F)(F)F)cc2Cl)cc1 | -34% | 11µM* | -3% | 0%
CCOc1ccccc1/C=N\Nc1cnn(Cc2ccccc2)c(=O)c1Cl | -8% | 7.9µM* | -22% | 13%
CCC(Cc1ccccc1)NC(=O)c1csc2c1CCCCC2 (centres undefined) | -10% | 12% | -1% | /
CC(C)CC(N)c1csc(NC(=O)Nc2ccccc2C(C)C)n1 (centres undefined) | i | 10µM* | ? | 4%
CCCn1c(NC(=O)c2ccc(C)cc2)nc2ccccc21 | i | ? | -5% | -8%
C=CCc1cccc2cc(-c3nc4ccc(C(=O)O)cc4[nH]3)c(=O)oc12 | -39% | -28% | 57% | /
CCc1ccc2nc(NC(=O)C3CSC4(C)CCC(=O)N34)sc2c1 (centres undefined) | i | 5.6µM* | -17% | 12%
CCCn1c(=O)c2sccc2n2c(CCCC(=O)Nc3cccc(CC)c3)nnc12 | i | 2% | -6% | /
COc1ccc(S(=O)(=O)Nc2cc3c4c(oc3c3ccccc23)CC(C)(C)CC4=O)cc1 | -11%[57.5 µM] | -26% | ? | 1%
COC(=O)c1c(SC)nc2ccccc2c1OCc1ccc(C)cc1 | i | ? | 6% | /
O=[N+]([O-])c1cc(C(F)(F)F)ccc1NCCc1c[nH]c2ccccc12 | -1% | ? | 10µM* | -6%
c1ccc(-n2cc(CN3CCCC(CN4CCCC4)C3)c(-c3ccc4c(c3)OCO4)n2)cc1 (centres undefined) | 8% | 10µM* | ? | 16%
O=c1cc2c(nn1Cc1ccccc1Cl)-c1ccccc1CC2 | -6%[57.5 µM] | 10µM* | -5% | ?
O=S(=O)(Nc1cccc(-c2ccc(N3CCCCCC3)nn2)c1)c1ccccc1Cl | -25% | 5µM* | -22% | 14%
Cc1cc(-c2ccc(C(C)C)c(S(=O)(=O)NCc3ccco3)c2)on1 | 0% | ? | -5% | 21%
c1ccc2nc(-c3nc4ccccc4[nH]3)ccc2c1 | -23%[57.5 µM] | 10µM* | -2% | -22%
O=C(NCC12CC3CC(CC(C3)C1)C2)c1nn2c(c1Cl)NC(c1ccco1)CC2C(F)(F)F (centres undefined) | i | 4µM* | -1% | -9%
CNC(=S)N/N=C/c1cc(Br)cc(Br)c1O | i | ? | 88% | -1%
O=S1(=O)c2ccc(Br)cc2N2CCC[C@H]2CN1Cc1ccccc1 | i | 4µM* | ? | 13%
CCOc1ccc(OCC(=O)c2c(O)c3ccccc3oc2=O)cc1 | i | 12% | -2% | -16%
CCOC(=O)c1cc(C)n(CC2CCC(C(=O)Nc3ccc(C)cc3)CC2)c1C (centres undefined) | -45% | -1% | 2% | /
Cc1ccc(C2=NN(C(=O)CCC(=O)O)C(c3cccc([N+](=O)[O-])c3)C2)cc1 (centres undefined) | ? | 18% | 0% | -3%
OCC1(Cc2cccc(Cl)c2)CCCN(Cc2ccc(F)c(F)c2)C1 (centres undefined) | -24% | 10µM* | 6% | 1%
CCCCCC(=O)N1C[C@H](O)[C@@H](n2cc(-c3ccc(F)cc3)nn2)C[C@@H]1c1ccccc1 | -16% | -23% | -3% | -1%
